IL1B secr inh = inhibitors of inflammasome signaling (IL-1 beta secretion). THP-1 LPS/ATP IL-1B secretion, AlphaLISA, 16 h; stronger effect = lower value. activity change, % at 57.5 µM. actives 4.7% (n = 360,000); in the data active = activity change below about -50%; inconclusive = mostly about -30% to -49%
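Secreted IL-1B measured by AlphaLISA bead assay after 16 h compound exposure of THP-1 cells; compounds (final up to 57.5 uM) added 1 h before LPS (250 ng/mL) and ATP (1.25 mM) stimulation; lower signal means less secretion.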
TDP1 block = TDP1 (human) enzyme inhibition. Q9NUW8. recombinant TDP1, AlphaScreen DNA substrate cleavage. Potency, µM (doses to about 130 µM), actives largely listed as inhibitors. actives 0.28% (n = 350,000). AID 485290; also: nearly all actives have a fitted effect of over 40% in size
Target sequence (Q9NUW8 whole entry, looked up): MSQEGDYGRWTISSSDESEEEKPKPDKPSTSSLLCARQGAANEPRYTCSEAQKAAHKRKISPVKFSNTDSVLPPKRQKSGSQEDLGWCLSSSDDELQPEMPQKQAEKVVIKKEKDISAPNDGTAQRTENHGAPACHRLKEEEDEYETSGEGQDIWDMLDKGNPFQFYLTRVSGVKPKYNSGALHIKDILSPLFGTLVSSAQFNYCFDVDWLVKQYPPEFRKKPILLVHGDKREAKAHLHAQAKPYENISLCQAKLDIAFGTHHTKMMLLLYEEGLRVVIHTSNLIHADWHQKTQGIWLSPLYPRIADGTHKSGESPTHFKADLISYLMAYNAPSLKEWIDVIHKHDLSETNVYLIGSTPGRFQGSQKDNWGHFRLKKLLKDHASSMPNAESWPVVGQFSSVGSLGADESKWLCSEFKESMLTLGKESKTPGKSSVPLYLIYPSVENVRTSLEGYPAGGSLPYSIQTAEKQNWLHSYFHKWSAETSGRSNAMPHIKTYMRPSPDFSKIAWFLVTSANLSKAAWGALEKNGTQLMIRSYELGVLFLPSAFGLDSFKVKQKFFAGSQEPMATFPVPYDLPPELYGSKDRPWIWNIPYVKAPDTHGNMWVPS
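Enzyme-compound mixtures sat 15 min at room temperature, followed by a 5 min reaction with 15 nM final substrate and 10 min with AlphaScreen beads. Recombinant human Tdp1 was used at 1 nM final.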
DT40 TDP1 CPT = DT40-hTDP1 cell growth loss with CPT. Potency, µM (series often up to 46.2 µM), hits mostly inhibitors. actives 12% (n = 420,000). chicken DT40 Tdp1-/-;hTDP1 cells + 20 nM CPT, ATP luminescence, 48 h; also: nearly all actives have a fitted effect of over 55% in size
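Chicken DT40 Tdp1-/- cells complemented with human TDP1, 400 cells/well, exposed to compounds plus 20 nM camptothecin for at least 48 h at 37 C; viability read as ATP content by CellTiter-Glo luminescence.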
TDP1 cell noCPT = qHTS for Inhibitors of human tyrosyl-DNA phosphodiesterase 1 (TDP1): qHTS in cells in absence of CPT; DT40 Tdp1-/- hTDP1 cells, no CPT, ATP luminescence, 48 h; AID 686978, 2013; actives 15% (n = 420,000); Potency, µM (series often up to 46.2 µM), most hits filed as inhibitors; also: nearly all actives have a fitted effect of over 55% in size
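DT40 Tdp1-/-;hTDP1 cells, no CPT (DMSO vehicle only), 400 cells/well; compounds pin-transferred; ≥48 hr, 37 °C; CellTiter-Glo 30 min RT dark, luminescence read.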
HepG2 tox-1 = counter-screen for TGF-b inhibitors: cytotoxicity in HepG2 cells. HepG2 CAGA-GFP viability, ATP luminescence, 18 h. Potency, µM (series often up to 46.1 µM), most hits filed as cytotoxic. actives 0.76% (n = 410,000)
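CellTiter-Glo luminescence gave cytotoxicity after 18 hours at 37 degrees C. The cells were HepG2 CAGA-GFP in 1% FBS DMEM, stimulated with 500 pg/mL TGF-beta after compound addition. %Activity was normalised to no-cell wells (complete cell-killing) and DMSO (no toxicity), and curves were fitted and classified.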
TGFb inhibitor = blocks TGF-b signaling; HepG2 CAGA-GFP TGF-b/SMAD3 reporter, GFP fluorescence, 18 h; TGF-beta stimulated, 500 pg/mL final; Potency, µM (highest dose often 46.1 µM), most hits filed as inhibitors; actives 1.2% (n = 410,000); also: nearly all actives have a fitted effect of over 65% in size
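Cell-based qHTS in HEPG2 carrying a CAGA-GFP Smad reporter; compounds added before 500 pg/mL final TGF-beta, 18 h incubation at 37 degrees C, GFP fluorescence quantified per cell by imaging cytometry.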
TGFb CAGA inh = confirmation of TGF-b signaling inhibitors in HepG2 reporter cells | actives 63% (n = 1,600) | shares compounds with TGFb inhibitor | Potency, µM (titrated, usually from 46.1 µM), hits mostly inhibitors | HepG2 CAGA-GFP TGF-b reporter, GFP fluorescence, 18 h; cells stimulated with TGF-beta, 500 pg/mL | AID 720534; also: nearly all actives have a fitted effect of over 65% in size
HepG2 tox-2 = toxic to HepG2 cells in TGF-b counterscreen; Potency, µM (titrated, usually from 46.1 µM), usual class: inhibitors; HepG2 CAGA-GFP viability, ATP luminescence, 18 h; cells stimulated with TGF-beta, 500 pg/mL; actives 27% (n = 1,600); shares compounds with TGFb inhibitor; also: nearly all actives have a fitted effect of over 70% in size
CCL64 TGFb inh = orthogonal confirmation of TGF-b inhibitors in CCL64 cells. shares compounds with TGFb inhibitor. CCL64 CAGA-GFP reporter, TGF-b stimulated, GFP fluorescence, 18 h. Potency, µM (highest dose often 46.1 µM), hits mostly inhibitors. actives 41% (n = 1,600); also: nearly all actives have a fitted effect of over 65% in size
TGFb COP inh = blocks TGF-b signaling in HepG2 COP reporter | AID 720537 | HepG2 COP-GFP TGF-b reporter, GFP fluorescence, 18 h; cells stimulated by added recombinant TGF-beta | Potency, µM (top dose mostly 46.1 µM), usual class: inhibitors | shares compounds with TGFb inhibitor | actives 3% (n = 1,600); also: nearly all actives have a fitted effect of over 70% in size
Hits are given with their value; 0 = inactive; ? = inconclusive; - = no result shown; ! = not active in a repeat; [ ] = another dose, or the depositor's remark. An excerpt weighted towards active compounds, which were near 19% of everything screened. Unless noted, calls follow the shape of the dose curve; as a rule, active = well fitted curve in the direction sought with a large enough effect; inconclusive = small, poorly fitted or top-dose-only effect, or another doubt; inactive = no such curve, though single readings can be large; an effect the other way counts as inactive or inconclusive.

SMILES	IL1B secr inh	TDP1 block	DT40 TDP1 CPT	TDP1 cell noCPT	HepG2 tox-1	TGFb inhibitor	TGFb CAGA inh	HepG2 tox-2	CCL64 TGFb inh	TGFb COP inh
CC(C)COc1ccc(C(=O)N2CCCCC2CCN2CCOCC2)cc1 (centres undefined)	-	0	?	?	0	0	-	-	-	-
CC(N=C1NS(=O)(=O)c2ccccc21)C(=O)OCC(=O)N(C)C1CCS(=O)(=O)C1 (centres undefined)	0	0	0	0	0	0	-	-	-	-
CCN1C(=O)C(CC(=O)Nc2cccc(C(C)=O)c2)S/C1=N\c1ccccn1 (centres undefined)	0	0	?	?	0	0	-	-	-	-
CC(=O)NCCCc1nc2ccccc2n1Cc1ccccc1C	0	0	0	0	0	0	-	-	-	-
CCC1(C2CCN(C(=O)c3cc(F)ccc3F)CC2)NC(=O)N(CCc2scnc2C)C1=O (centres undefined)	-	-	0[9.04 µM]	0	-	-	-	-	-	-
COc1ccc(CNC(=O)[C@H](C)NC(=O)C2CCN(S(=O)(=O)c3ccc(F)cc3)CC2)cc1	0	0	0	0	0	0	-	-	-	-
CC(C)(C)C(=O)/C(=C/c1ccncc1)n1cncn1	-98	0	3.3µM	1.6µM	14µM	4.5µM	18µM	13µM	5.8µM	?
C[C@H](CO)N1C[C@H](C)[C@@H](CN(C)S(=O)(=O)c2cn(C)cn2)Oc2c(NS(=O)(=O)c3ccc(F)cc3)cccc2C1=O	0	0	0	0	0	0	-	-	-	-
CCCn1nc2cc(C(=O)NCCc3cccs3)ccc2c1OCC	0	0	0	18µM	0	?	0	0	0	0
COc1ccc(NC(=O)c2cc(-c3ccco3)nc3ccccc23)cc1	0	-	0	?	0	0	-	-	-	-
C[C@]12c3[nH]c4ccc(Cl)cc4c3CCN1C(=O)[C@@H](CC(=O)NCC13CC4CC(CC(C4)C1)C3)C[C@@H]2C(=O)N1CCOCC1	?	0	10µM	13µM	0	10µM	21µM	?	?	0
CC(=O)c1c(C)[nH]c(C(=O)N2CCN(C(=O)c3ccco3)CC2)c1C	0	0	0	0	0	0	-	-	-	-
Cc1nc2c(C)cccn2c1/C(O)=C1\C(=O)C(=O)N(CCN(C)C)C1c1ccco1 (centres undefined)	0	0	0	0	0	0	-	-	-	-
COc1ccccc1N(Cc1ccccc1)S(=O)(=O)c1cccc(C(=O)O)c1	0	0	0	0	0	0	-	-	-	-
COc1ccc(CNC(=O)C[C@H]2C[C@H](C(=O)N3CCOCC3)[C@@]3(CCC4CCCC4)c4[nH]c5cc(-c6ccco6)ccc5c4CCN3C2=O)cc1OC	?	0	18µM	?	0	13µM	6.5µM	0	?	0
COC(=O)C1(CC2CC(c3cccc(Br)c3)=NO2)CCN(C(=O)OC(C)(C)C)CC1 (centres undefined)	0	-	?	?	0	?	23µM	?	?	0
CC[C@]12c3[nH]c4ccc(Cl)cc4c3CCN1C(=O)[C@@H](CC(=O)NCC13CC4CC(CC(C4)C1)C3)C[C@@H]2C(=O)N1CCN(C(=O)C2CC2)CC1	0	0	8.2µM	3.3µM	0	10µM	9.2µM	?	23µM	0
Cc1cc(C)c(S(=O)(=O)NCC(c2ccco2)N2CCOCC2)c(C)c1 (centres undefined)	-	0	?	?	0	0	-	-	-	-
O=C(Nc1cc(Sc2ccccn2)cc([N+](=O)[O-])c1)c1cccc(F)c1	0	0	?	?	0	11µM	10µM	?	13µM	0
O=C(Cc1csc(NC(=O)Nc2ccc(Cl)cc2)n1)NC1CCCC1	-53	0	?	?	0	11µM	16µM	0	?	0
CC(C)(C)NC(=O)C[C@H]1C[C@H](C(=O)N2CCCCC2)[C@@]2(C)c3[nH]c4ccc(Cl)cc4c3CCN2C1=O	0	0	23µM	21µM	0	?	?	0	0	0
Cc1ccnc(NC(=O)CCCOc2cc(=O)n(C)c3ccccc23)c1	-76!	0	?	?	0	2.2µM	5.8µM	4.1µM	26µM	0
CCCCCCCC(=O)OCCOC(=O)CCCCCCC	-	0	-	-	-	-	-	-	-	-
COc1ccccc1/C=C/C=N/N1CCN(Cc2ccccc2)CC1	0	0	0	0	0	0	-	-	-	-
C[C@]12c3[nH]c4cc(-c5ccco5)ccc4c3CCN1C(=O)[C@@H](CC(=O)NCC13CC4CC(CC(C4)C1)C3)C[C@@H]2C(=O)N1CCOCC1	0	0	?	?	0	10µM	9.2µM	?	?	0
CC(=O)c1cccc(-c2cnc3c(NC=O)cc(-c4ccccc4F)cn23)c1	0	-	?	?	0	6.3µM	6.5µM	0	1.5µM	0
Nc1ncnc2c1ncn2C1C=C(CO)C(O)C1O (centres undefined)	0	-	0.037µM	0.16µM	10µM	8.9µM	?	0.13µM	?	0
